This is an account of results in PubChem BioAssay (NCATS).

Several values for one entry are separate records, joined by “and”; a condition that tells them apart may be missing. Identical values can stand only once. Results filed as inconclusive are left out. Some compounds were tested as several samples or in several runs, with calls that do not always agree. Activity calls are given as the source filed them. Unless noted, calls follow the shape of the dose curve; as a rule, active = well fitted curve in the direction sought with a large enough effect; inconclusive = small, poorly fitted or top-dose-only effect, or another doubt; inactive = no such curve, though single readings can be large; an effect the other way counts as inactive or inconclusive.

Assay [1] in a line: Viability counterscreen for agonist of constitutive androstane receptor (CAR) against the NCATS DSHEA and TCM libraries (AID 1794838).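 Also: HepG2 cells with CYP2B6 reporter and hCAR plus 0.75 µM PK11195 antagonist; 0% is about no effect.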 The gist of the method: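 HepG2-CYP2B6-hCAR cells (2,500/well) treated 24 h at 37C with compounds plus 0.75 uM PK11195; viability read by CellTiter-Fluor fluorescence, Ex/Em 405/540 nm.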
On the technique in general: A counterscreen serves to expose hits that act by an unwanted route or on another target.

Assay [2] can be described thus: HepG2 viability counterscreen (readout 2: ATP content) against the NCATS DSHEA and TCM libraries (AID 1794840). Also: 0% is about no effect. The gist of the method: (§1)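 HepG2 cells, 1,000/well, attached ~4 h, then exposed ~24 h at 37C to substances. Protease activity read by fluorescence of 25 uM GF-AFC (Ex/Em 380/510 nm) after 30 min; ATP then by CellTiter-Glo luminescence.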
Assay [3] is described as follows: HepG2 viability counterscreen (readout 1: protease activity) against the NCATS DSHEA and TCM libraries (AID 1794841).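 Also: cells exposed to compounds for about 24 h before the protease read; 0% is about no effect.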 The gist of the method:
as §1

Assay [4] has as its target Cytochrome P450 3A4 (Homo sapiens) (UniProt P08684). The assay is described as follows: qHTS for inhibitors of CYP3A4 against the NCATS DSHEA and TCM libraries (AID 1919971).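 Also: % is scaled to controls: 0 for no effect and ±100 for the full control effect; inhibition lowers luminescence from luciferin made by CYP3A4.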 The gist of the method:
(§2)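 Luminescent P450-Glo format: compounds preincubated 15 min with enzyme and luciferin substrate, reaction run 30-45 min after NADPH regeneration solution. Intraplate controls: ketoconazole for CYP3A4 and CYP2C19, sulfaphenazole for CYP2C9.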
On the technique in general: Quantitative high-throughput screening tests each substance at several concentrations.

Assay [5] is described as follows: KB-3-1 P-gp reporter qHTS against the NCATS DSHEA and TCM libraries (AID 1919975). Also: 0% is about no effect. The gist of the method:
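Parental KB-3-1 cells, 500 cells/well, in DMEM with 10% FBS, exposed 72 h at 37 C to compounds in concentration-response. Viability read by CellTiter-Glo luminescence after 30 min at room temperature.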

In assay [6] the target is Cytochrome P450 1A2 (Homo sapiens) (UniProt P05177). The assay is described as follows: qHTS for inhibitors of CYPIA2 against the NCATS DSHEA and TCM libraries (AID 1919976). Also: potency is read from the fitted curve at half-maximal effect.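 As to activity change, negative = inhibition: light from luciferin formed by CYP1A2 from a pro-luciferin substrate; series mostly up to about 37 µM; % is scaled to controls: 0 for no effect and ±100 for the full control effect.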 The gist of the method:
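Human CYP1A2 with pro-luciferin substrate (typically 100 mM KPO4), 15 min preincubation with compound, then 1x NADPH regeneration for 30-45 min at room temperature in the dark. Luciferin quantified by luciferase luminescence; furafylline intraplate control.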

Assay [7] is described as follows: qHTS Counterscreen for compound interference against the NCATS DSHEA and TCM libraries (AID 1919978).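 Also: compounds preincubated with 1 µM D-luciferin or buffer before detection reagent; % of control where 0% means no effect.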 Particulars: firefly luciferase detection reagent interference, luminescence. The gist of the method:
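Firefly luciferase detection reagent was added after compounds (19.5 nM–39.8 uM final) had been incubated 15 min at room temperature with 1 uM D-luciferin or with 100 mM phosphate buffer alone. Luminescence was read after 30 min at room temperature.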

The nature of assay [8]: Dual reporter qHTS for agonist of Pregnane X Receptor (hPXR) against the NCATS DSHEA and TCM libraries: Fluorescence readout (AID 1920058). Also: 0% is about no effect. The gist of the method:
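hPXR-Luc HepG2 cells, 2000/well in charcoal-stripped serum, attached 5 h, dosed for ~24 h at 37 °C. Fluorescence read is CellTiter-Fluor viability (Ex/Em 405/540 nm); rifampicin positive, tetraoctyl ammonium bromide (92 µM) cytotoxicity controls.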

Assay [9] is described as follows: NCATS anti-infectives library activity on HEK293 viability as a counter-qHTS vs the C. elegans viability qHTS (AID 1745854).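 Also: HEK293 cells exposed to compounds for 24 hr before the viability read; % is scaled to controls: 0 for no effect and ±100 for the full control effect.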 The gist of the method:
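HEK293 cells (1,500/well) exposed 24 hr at 37C to 1:5 titrations, up to 41.7 uM final; counter-screen to a C. elegans viability qHTS. Viability by CellTiter-Glo luminescence after 10 min at room temperature; digitonin as control.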

The target of assay [10] is Cytochrome P450 2D6 (Homo sapiens) (UniProt P10635). The assay is described as follows: qHTS for inhibitors of CYP2D6 against the NCATS DSHEA and TCM libraries (AID 1919972). Also: % is scaled to controls: 0 for no effect and ±100 for the full control effect. The gist of the method:
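Luminescent P450-Glo read-out of CYP2D6 turnover of a luciferin substrate after NADPH-driven reaction of 30-45 min at room temperature. Compounds were first preincubated 15 min with enzyme at titrated concentrations; quinidine was the intraplate control.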

In assay [11] the target is Glutathione peroxidase 1 (Homo sapiens) (UniProt P07203). The assay is described as follows: Primary qHTS Assay for Inhibitors of Recombinant Selenoprotein Glutathione Peroxidase 1 (GPX1) (AID 1845191). Also: nearly all actives have a fitted effect of over 65% in size. Also: potency is read from the fitted curve at half-maximal effect. The gist of the method: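 10 nM GPX1 + cpd, 30 min RT; start w/ 1 mM GSH, 0.5 mM cumene hydroperoxide, 0.5 mM NADPH, 100 nM GR, 0.01% BSA; buffer 50 mM Tris-HCl pH 7.5, 2 mM EDTA, 150 mM NaCl; Fl 340/450, 0 & 15 min.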

The target of assay [12] is Phospholipid hydroperoxide glutathione peroxidase GPX4 (Homo sapiens) (UniProt P36969). The assay is described as follows: Primary qHTS Assay for Inhibitors of Recombinant Selenoprotein Glutathione Peroxidase 4 (GPX4) (AID 1845192). Also: nearly all actives have a fitted effect of over 65% in size. Also: potency is read from the fitted curve at half-maximal effect. The gist of the method: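 NADPH consumption, followed by fluorescence at 340/450 nm between 0 and 15 min, reports GPX4 activity via coupled glutathione reductase (100 nM). Enzyme 200 nM was pre-exposed to compound 30 min; 0.5 mM cumene hydroperoxide and 1 mM GSH served as substrates.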

Assay [13] deals with Cytochrome P450 2C19 (Homo sapiens) (UniProt P33261). In words: qHTS for inhibitors of CYP2C19 against the NCATS DSHEA and TCM libraries (AID 1919974).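 Also: luminescence from luciferin released by CYP2C19 oxidation of a pro-luciferin substrate; % is scaled to controls: 0 for no effect and ±100 for the full control effect.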 The gist of the method:
as §2

The nature of assay [14]: NCATS anti-infectives library activity on the primary C. elegans qHTS viability assay (AID 1745855; calls by dose curve; also: potency is read from the fitted curve at half-maximal effect). The gist of the method:
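Viability read-out is GFP fluorescence of PE254-GFP-FLuc C. elegans, measured by laser cytometry (488 nm) at day 0, 3 and 7. Ten L1 worms per well were incubated 7 days at 21 °C with compounds and bacterial capsules in S medium.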

Sequence of Glutathione peroxidase 1 (Homo sapiens) (P07203 whole entry, looked up): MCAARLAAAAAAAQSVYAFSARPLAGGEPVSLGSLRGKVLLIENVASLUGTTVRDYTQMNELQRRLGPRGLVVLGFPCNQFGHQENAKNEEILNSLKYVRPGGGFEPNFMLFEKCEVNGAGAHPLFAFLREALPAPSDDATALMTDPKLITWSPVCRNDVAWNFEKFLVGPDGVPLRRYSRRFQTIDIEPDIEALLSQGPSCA
Sequence of Phospholipid hydroperoxide glutathione peroxidase GPX4 (Homo sapiens) (P36969 whole entry, looked up): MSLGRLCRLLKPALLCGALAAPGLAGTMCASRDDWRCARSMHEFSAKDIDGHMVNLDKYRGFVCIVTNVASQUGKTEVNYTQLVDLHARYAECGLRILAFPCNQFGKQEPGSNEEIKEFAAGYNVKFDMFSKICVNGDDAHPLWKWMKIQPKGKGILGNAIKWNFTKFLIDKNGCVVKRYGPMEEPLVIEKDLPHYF
Sequence of Cytochrome P450 3A4 (Homo sapiens) (P08684 whole entry, looked up): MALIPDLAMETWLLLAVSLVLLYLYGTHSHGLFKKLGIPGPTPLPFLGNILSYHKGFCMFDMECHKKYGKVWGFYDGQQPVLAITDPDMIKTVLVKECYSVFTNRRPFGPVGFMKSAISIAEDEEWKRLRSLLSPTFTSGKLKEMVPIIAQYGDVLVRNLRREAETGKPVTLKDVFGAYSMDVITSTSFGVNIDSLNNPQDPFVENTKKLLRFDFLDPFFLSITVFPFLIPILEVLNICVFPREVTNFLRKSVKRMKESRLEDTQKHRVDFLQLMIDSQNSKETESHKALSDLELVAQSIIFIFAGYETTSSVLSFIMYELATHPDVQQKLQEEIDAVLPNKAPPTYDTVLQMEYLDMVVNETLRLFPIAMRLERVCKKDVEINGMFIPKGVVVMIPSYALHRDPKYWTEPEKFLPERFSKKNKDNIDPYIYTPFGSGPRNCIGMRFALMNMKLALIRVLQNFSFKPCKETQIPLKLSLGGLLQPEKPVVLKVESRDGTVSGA
Sequence of Cytochrome P450 2D6 (Homo sapiens) (P10635 whole entry, looked up): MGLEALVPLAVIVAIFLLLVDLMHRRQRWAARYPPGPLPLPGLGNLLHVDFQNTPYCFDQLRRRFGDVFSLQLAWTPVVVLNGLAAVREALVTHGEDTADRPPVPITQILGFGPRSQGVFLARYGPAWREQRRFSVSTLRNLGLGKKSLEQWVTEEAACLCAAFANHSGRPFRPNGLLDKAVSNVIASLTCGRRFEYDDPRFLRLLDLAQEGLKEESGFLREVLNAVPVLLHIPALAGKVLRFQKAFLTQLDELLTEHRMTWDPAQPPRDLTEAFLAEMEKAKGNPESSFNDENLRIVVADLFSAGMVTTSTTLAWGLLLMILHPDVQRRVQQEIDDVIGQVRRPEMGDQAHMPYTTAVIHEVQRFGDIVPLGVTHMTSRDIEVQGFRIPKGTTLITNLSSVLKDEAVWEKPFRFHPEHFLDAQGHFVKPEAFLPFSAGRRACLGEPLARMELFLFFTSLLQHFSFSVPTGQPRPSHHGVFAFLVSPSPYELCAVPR
Sequence of Cytochrome P450 1A2 (Homo sapiens) (P05177 whole entry, looked up): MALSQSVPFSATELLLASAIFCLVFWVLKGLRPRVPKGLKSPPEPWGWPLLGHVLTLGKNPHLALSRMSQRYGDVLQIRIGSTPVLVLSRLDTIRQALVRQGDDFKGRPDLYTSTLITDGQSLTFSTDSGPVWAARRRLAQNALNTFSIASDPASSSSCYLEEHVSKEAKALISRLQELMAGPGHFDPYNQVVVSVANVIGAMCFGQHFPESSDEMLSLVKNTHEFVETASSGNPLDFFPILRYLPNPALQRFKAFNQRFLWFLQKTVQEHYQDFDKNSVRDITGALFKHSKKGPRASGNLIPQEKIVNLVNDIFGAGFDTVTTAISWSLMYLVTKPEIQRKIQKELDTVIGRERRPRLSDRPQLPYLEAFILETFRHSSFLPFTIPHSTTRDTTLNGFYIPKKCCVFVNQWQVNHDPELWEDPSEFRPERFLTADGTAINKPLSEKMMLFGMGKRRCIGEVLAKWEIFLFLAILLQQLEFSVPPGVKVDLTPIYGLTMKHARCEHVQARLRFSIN
Sequence of Cytochrome P450 2C19 (Homo sapiens) (P33261 whole entry, looked up): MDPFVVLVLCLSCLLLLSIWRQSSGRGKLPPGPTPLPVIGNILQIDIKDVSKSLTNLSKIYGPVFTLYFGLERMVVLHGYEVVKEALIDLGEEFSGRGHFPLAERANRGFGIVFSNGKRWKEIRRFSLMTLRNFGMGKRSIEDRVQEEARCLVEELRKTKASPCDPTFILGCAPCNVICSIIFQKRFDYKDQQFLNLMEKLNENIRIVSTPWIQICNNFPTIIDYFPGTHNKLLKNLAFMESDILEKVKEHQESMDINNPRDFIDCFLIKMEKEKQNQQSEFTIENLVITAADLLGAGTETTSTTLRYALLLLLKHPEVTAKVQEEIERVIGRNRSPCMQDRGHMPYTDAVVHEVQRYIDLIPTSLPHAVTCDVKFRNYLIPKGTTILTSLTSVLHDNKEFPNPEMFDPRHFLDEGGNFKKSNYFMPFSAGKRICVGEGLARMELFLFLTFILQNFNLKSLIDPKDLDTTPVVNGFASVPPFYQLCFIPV

Turning to `CC/C=C\C/C=C\C/C=C\C/C=C\C/C=C\C/C=C\CCC(=O)O`, the call in [1], in [2], in [3], in [4], in [5] and in assay [8] was inactive. Moreover, in assay [6], the Potency entry was “inactive”. Also, the max response in assay [7] is -0.949% (inactive).

As for `CCN(CC)C(=S)S`, the outcome in assay [9] was inactive.

In the case of `CC/C=C\C/C=C\C/C=C\CCCCCCCC(=O)O`, the outcome in assay [1], in [2], in [3], in assay [5] and in assay [8] was inactive. The Potency entry in assay [6] was “inactive”. In addition, in assay [7], the max response is -1.87% (inactive).

Consider `Nc1nccs1`, for which, in [9], the call was inactive.

Take `CC1=CCC2CC1C2(C)C` (stereo not drawn): the call in [2], in [3], in assay [4], in assay [10], in assay [5] and in [8] was inactive. In addition, the Potency in assay [6] is 3.55 µM (active). In addition, the max response in assay [7] was 3.27% (inactive).

Consider `CCCCC/C=C\C/C=C\C/C=C\CCCCC(=O)O`, for which the activity change, negative = cytotoxicity in [1] was -8.92% [at 5 µM] (inactive). Moreover, the activity change, negative = cytotoxic in [2] was -4.42% [at 3.42 µM] (inactive). For the same molecule, the activity change, negative = inhibition in [3] is 15.8% [at 3.42 µM] (inactive); in [4] it was 10.3% [at 4.27 µM] (inactive); in assay [10], 3.71% [at 4.27 µM] (inactive); in assay [13] it was 19.3% [at 4.27 µM] (inactive); in assay [5], -0.723% [at 3.26 µM] (inactive); in assay [6] it was 7.42% [at 4.62 µM] (inactive). Further, the Potency entry in assay [11] is “inactive”. For the same molecule, the Potency in assay [12] was 8.91 µM (active). Moreover, the max response in assay [7] was -1.8% (inactive).

With `CC(=O)N[C@@H]([C@@H](O)[C@H](O)[C@H](O)CO)[C@@H](O)CC(=O)C(=O)O`, the molecule was classed as inactive in [9].

On to `Cc1c(O)c(=O)ccn1C`, for which, in assay [9], the call was inactive. For the same molecule, the Potency entry in assay [11] and in assay [12] was “inactive” each time.

Regarding `CCCCCCCCCCCC(=O)OCC(O)CO` (stereo not drawn), the molecule was called inactive in [1], in assay [2], in [3], in assay [4], in assay [10] and in assay [5]. In addition, the result in assay [8] was inactive. Also, the Potency result in [11] and in assay [12] was “inactive” in each case. The max response in assay [7] is 2.27% (inactive).

Take `C=CC[C@@H]1/C=C(\C)C[C@H](C)C[C@H](OC)[C@H]2O[C@@](O)(C(=O)C(=O)N3CCCC[C@H]3C(=O)O[C@H](/C(C)=C/[C@@H]3CC[C@@H](O)[C@H](OC)C3)[C@H](C)[C@@H](O)CC1=O)[C@H](C)C[C@@H]2OC`: the molecule was called inactive in [9]. The Potency is 3.65 µM (active) in [14]; “inactive and 2.55 µM (active)” in assay [11]; “inactive and 2.82 µM (active)” in [12].

As for `CNC(=O)[C@H](Cc1c[nH]c2ccccc12)NC(=O)[C@@H](CC(=O)NO)CC(C)C`, the result in assay [9] was inactive. Moreover, the Potency entry in [14], in assay [11] and in assay [12] was “inactive” throughout.
